Values joined by “and” are separate entries in the source; they are usually repeats but may differ in a detail not shown here. Equal entries are not always repeated. Records with an inconclusive call do not appear. A number with no mark means an inactive call. Active and inactive are the calls of the source. Calls come from the whole dose curve; as a rule, active = well fitted curve in the direction sought with a large enough effect; inconclusive = small, poorly fitted or top-dose-only effect, or another doubt; inactive = no such curve, though single readings can be large; an effect the other way counts as inactive or inconclusive. Square brackets hold non-standard residues; d marks the D form. Peptide text beside a SMILES is read from it. * marks the point of attachment. Nva = CCC[C@H](N)C(=O)O; Cbz = O=C(OCc1ccccc1)*

The nature of assay [1]: Viability qHTS for spleen associated tyrosine kinase inhibitor (SYKi) naive MV4-11 cells (AID 1963823). Note: nearly all actives have a fitted effect of over 40% in size. The procedure, abridged: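 Luminescence from CellTiter-Glo, developed 10 min at room temperature, gave viability of MV4-11 cells never exposed to SYK inhibitor. Cells (500/well) had been incubated with compounds for 72 hr under standard culture conditions.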
Assay [2] in a line: Viability qHTS for spleen associated tyrosine kinase inhibitor (SYKi) drug resistant MV4-11 cells (AID 1963824). Note: nearly all actives have a fitted effect of over 35% in size. The procedure, abridged:
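CellTiter-Glo luminescence, read 10 min after reagent addition, reports viability after a 72 hr compound exposure. Cells are an MV4-11 line made resistant to SYK inhibition, seeded at 500 per well onto compound-containing plates.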

A short description of assay [3]: Quantitative highthroughput screen to assess conditional lethalithy of NOMO1 cells grown in RPMI1640 with untreated serum (RPMI+s) (AID 1963876).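 For Viability: 100% = DMSO wells and 0% = empty wells without cells.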 Note: nearly all actives have a fitted effect of over 35% in size. The procedure, abridged: (§1)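 Each medium arm—HPLM with 10% dialyzed FBS, or RPMI1640 with 5 mM glucose and 10% untreated or dialyzed FBS—was screened against an 11-point, 3-fold compound titration for 48 h at 37 °C, with CellTiter-Glo luminescence as endpoint.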

Assay [4] in a line: Quantitative highthroughput screen to assess conditional lethalithy of NOMO1 cells grown in RPMI1640 with dialyzed fetal bovine serum (RPMI+ds) (AID 1963877).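 For Viability: series mostly up to about 46 µM; 100% = DMSO control wells and 0% = empty wells.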 Note: nearly all actives have a fitted effect of over 30% in size. The procedure, abridged:
as §1

A short description of assay [5]: Quantitative highthroughput screen to assess conditional lethalithy of NOMO1 cells grown in Human Plasma-Like Medium with dialyzed fetal bovine serum (HPLM+ds) (AID 1963878).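 For Viability: 100% = DMSO wells and 0% = empty wells on each plate.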 Note: nearly all actives have a fitted effect of over 35% in size. The procedure, abridged:
as §1

A short description of assay [6]: Quantitative highthroughput screen to assess conditional lethalithy of P12 Ichikawa cells grown in Human Plasma-Like Medium with dialyzed fetal bovine serum (HPLM+ds) (AID 1963879). For Viability: series mostly up to about 46 µM. Note: nearly all actives have a fitted effect of over 35% in size. Particulars: Potency: viability. The procedure, abridged:
as §1

Assay [7] is described as follows: Quantitative highthroughput screen to assess conditional lethalithy of P12 Ichikawa cells grown in RPMI1640 with dialyzed fetal bovine serum (RPMI+ds) (AID 1963880).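 For Viability: 100% = DMSO wells and 0% = empty wells on each plate.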 Note: nearly all actives have a fitted effect of over 35% in size. Particulars: Potency: P12-Ichikawa viability. The procedure, abridged:
as §1

Assay [8] is described as follows: Quantitative highthroughput screen to assess conditional lethalithy of P12 Ichikawa cells grown in RPMI1640 with untreated serum (RPMI+s) (AID 1963881).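 For Viability: series mostly up to about 46 µM; 100% = DMSO wells and 0% = empty wells without cells.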 Note: nearly all actives have a fitted effect of over 35% in size. The following applies: Potency: viability. The procedure, abridged:
as §1

Assay [9] can be described thus: Quantitative highthroughput screen to assess conditional lethalithy of SEM cells grown in Human Plasma-Like Medium with dialyzed fetal bovine serum (HPLM+ds) (AID 1963882). For Viability: series mostly up to about 46 µM. Note: nearly all actives have a fitted effect of over 35% in size. The procedure, abridged: as §1
Assay [10] is described as follows: Quantitative highthroughput screen to assess conditional lethalithy of SEM cells grown in RPMI1640 with unreated serum (RPMI+s) (AID 1963883).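 For Viability: 100% = DMSO wells and 0% = empty wells without cells.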 Note: nearly all actives have a fitted effect of over 35% in size. The procedure, abridged: as §1
Assay [11] is described as follows: Quantitative highthroughput screen to assess conditional lethalithy of SEM cells grown in RPMI1640 with dialyzed fetal bovine serum (RPMI+ds) (AID 1963884).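 For Viability: series mostly up to about 46 µM; 100% = DMSO control wells and 0% = empty wells without cells.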 Note: nearly all actives have a fitted effect of over 35% in size. The procedure, abridged:
as §1

Assay [12] in a line: Cellular viability qHTS for adrenocortical cancer (ACC) cell line SW-13 (AID 1963989).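 For activity (max response): cells grown in serum-free medium with ITS supplement; % is set by controls: 0 for no effect and ±100 for the full control effect.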 Note: nearly all actives have a fitted effect of over 65% in size. Particulars: SW-13 ACC cells viability, CellTiter-Glo, 48 h; activity (max response): hits give low values. The procedure, abridged:
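Here, serum-free SW-13 cultures were dosed up to 46 uM. Following 48 h, ATP-dependent luminescence (CellTiter-Glo) reported viable cells, and logistic modeling produced IC50 values.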

Assay [13] in a line: Cellular viability qHTS for adrenocortical cancer (ACC) cell line NCI-H295R (AID 1963990).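 For activity change, negative = viability loss: 0% = DMSO only wells and -100% = full killing with cytotoxic reference compound.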 Note: nearly all actives have a fitted effect of over 60% in size. The procedure, abridged:
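Viability of NCI-H295R after 48 h of treatment (final up to 46 uM) measured through cellular ATP luminescence.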
Potency is the fitted concentration of half-maximal effect.

Regarding `Oc1ccc(C2=Cc3ccc(O)cc3OC2)cc1`, the Potency was 417 nM (active) in [1]; 366 nM (active) in [2]; 9350 nM (active) in assay [3]; 11800 nM (active) in assay [4]; 9350 nM (active) in assay [5]; 2960 nM (active) in assay [6]. In addition, the Potency was 2640 nM (active) in [7]; 2960 nM (active) in assay [8]; 2960 nM (active) in assay [9]; 3320 nM (active) in [10]; 3720 nM (active) in assay [11]; 7080 nM (active) in assay [12]. In addition, in assay [13], the Potency was 11200 nM (active).
Take `O=C(CCCCCCC(=O)Nc1ccc([C@H]2O[C@@H](CSc3nc(-c4ccccc4)c(-c4ccccc4)o3)C[C@@H](c3ccc(CO)cc3)O2)cc1)NO`: the Potency in assay [1] is 16400 nM (active); in assay [2], 18400 nM (active); in [3], 9350 nM (active); in assay [4], 9350 nM (active); in [5], 8330 nM (active); in [6] it was 4690 nM (active). Further, the Potency was 3320 nM (active) in [7]; 4690 nM (active) in assay [8]; 7430 nM (active) in assay [9]; 7430 nM (active) in assay [10]; 6620 nM (active) in assay [11]. Also, the activity (max response) in assay [12] was -9.54%. For the same compound, the activity change, negative = viability loss in assay [13] is -23.6% [at 9.17 µM].
As to `N=C(N=C(N)N)N1CCOCC1`, the Potency result in assay [1], in assay [2], in assay [3], in assay [4], in [5] and in [6] was “inactive” each time. Further, the Potency result in [7], in assay [8], in assay [9], in assay [10], in [11] and in assay [13] was “inactive” each time. Further, in assay [12], the activity (max response) is -4.25%.
On to `COCCOc1nc(-c2ccc(Cl)c(Cl)c2)n(-c2ccc(NC(=O)CCl)cc2)n1`, for which the Potency in assay [1] was 2310 nM (active); in assay [2], 1480 nM (active); in assay [12], 4470 nM (active); in [13], 199 nM (active). Further, the Potency entry in assay [3], in assay [4], in assay [5], in assay [6], in assay [7] and in assay [8] was “inactive” throughout. Moreover, the Potency result in assay [9], in [10] and in [11] was “inactive” each time.
Consider `CC(C)(OCc1nn(Cc2ccccc2)c2ccccc12)C(=O)O`, for which the Potency result in [1], in assay [2], in [3], in [4], in [5] and in assay [6] was “inactive” throughout. Besides, the Potency result in assay [7], in [8], in assay [9], in [10], in assay [11] and in [13] was “inactive” each time. For the same compound, the activity (max response) in assay [12] was 3.54%.
As to `Cc1ccnc(NS(=O)(=O)c2ccc(NC(=O)Nc3ccc(S(=O)(=O)Nc4nccc(C)n4)cc3)cc2)n1`, the Potency result in [1], in assay [2] and in assay [13] was “inactive” each time. The Potency in assay [3] is 296 nM (active); in assay [4] it was 469 nM (active); in assay [5] it was 118 nM (active); in assay [6], 264 nM (active); in assay [7] it was 332 nM (active); in assay [8], 469 nM (active). Also, the Potency in assay [9] was 187 nM (active); in assay [10] it was 83.3 nM (active); in assay [11], 105 nM (active). The activity (max response) in assay [12] was -24.6%.
Regarding `CCC[C@@H](C=O)NC(=O)[C@H](CC(C)C)NC(=O)[C@H](CC(C)C)NC(=O)OCc1ccccc1` (Cbz-Leu-Leu-[Nva]-aldehyde), the Potency in assay [1] is 742 nM (active); in assay [2], 934 nM (active); in assay [3], 1320 nM (active); in assay [4], 2640 nM (active); in [5], 1870 nM (active); in assay [6] it was 3320 nM (active). Moreover, the Potency was 3320 nM (active) in assay [7]; 2640 nM (active) in assay [8]; 2350 nM (active) in [9]; 526 nM (active) in assay [10]; 1480 nM (active) in assay [11]; 2000 nM (active) in assay [12]. In addition, the Potency in [13] is 1580 nM (active).
As to `O=C(NC1CCNCC1)c1[nH]ncc1NC(=O)c1c(Cl)cccc1Cl`, the Potency in assay [1] is 590 nM (active); in assay [2], 411 nM (active); in [3], 1320 nM (active); in assay [4], 1180 nM (active); in assay [5] it was 1180 nM (active); in assay [6] it was 1660 nM (active). The Potency in [7] is 2350 nM (active); in [8], 1480 nM (active); in [9] it was 1050 nM (active); in assay [10], 1320 nM (active); in assay [11], 1320 nM (active); in assay [12] it was 1120 nM (active). Further, the Potency in assay [13] is 15800 nM (active).
Regarding `CC(C)NCC(O)c1ccc(NS(C)(=O)=O)cc1` (centres undefined), the Potency result in assay [1], in assay [2], in assay [3], in assay [4], in [5] and in [6] was “inactive” in each case. Also, the Potency result in [7], in assay [8], in [9], in [10], in [11] and in [13] was “inactive” each time. Further, the activity (max response) in [12] was 2.53%.
On to `Cc1cccc(-c2[nH]c(C(C)(C)C)nc2-c2ccc3c(c2)OCO3)n1`, for which the Potency is 2350 nM (active) in [1]; 1.46 µM (active) and 2.09 µM (active) in assay [2]; 8330 nM (active) in assay [3]; 9350 nM (active) in assay [4]; 10500 nM (active) in [5]; 9350 nM (active) in assay [6]. Besides, the Potency in assay [7] was 11800 nM (active); in assay [8], 10500 nM (active); in [9], 8330 nM (active); in assay [10] it was 9350 nM (active); in [11] it was 9350 nM (active); in assay [12] it was 7940 nM (active). For the same compound, the Potency in [13] is 4470 nM (active).
Take `Cc1c(-c2ccnn2C)cc(C(=O)NCc2ccc(S(C)(=O)=O)cn2)c(=O)n1-c1cccc(C(F)(F)F)c1`: the Potency result in [1], in assay [2], in assay [3], in [4], in assay [5] and in assay [6] was “inactive” in each case. The Potency result in assay [7], in assay [8], in assay [9], in [10], in assay [11] and in assay [13] was “inactive” in each case. The activity (max response) in assay [12] is 5.26%.
For `CNC(=O)c1ccc2cc(C3(O)CCn4cncc43)ccc2c1` (centres undefined), the Potency entry in assay [1], in assay [2], in assay [3], in assay [4], in [5] and in [6] was “inactive” in each case. In addition, the Potency entry in assay [7], in [8], in assay [9], in assay [10], in assay [11] and in [13] was “inactive” throughout. The activity (max response) in [12] was -3.07%.
As to `CC(C)[C@H](N)C(=O)OCCOCn1cnc2c(=O)[nH]c(N)nc21`, the Potency in assay [1] was 5900 nM (active). The Potency result in assay [2], in assay [3], in assay [4], in assay [5], in [6] and in assay [7] was “inactive” in each case. The Potency entry in assay [8], in assay [9], in assay [10], in [11] and in [13] was “inactive” in each case. Further, the activity (max response) in [12] was -3.62% and -11.6%.

For the origin of these results see PubChem BioAssay (NCATS).
